# In PubChem BioAssay (NCI):
# About 79,000 compounds went through this panel and 15% of them were active in at least one assay; those are over-represented in the sample as a whole. Values without a mark were called inactive. Active and inactive are the calls of the source. No stated cut-off is given here; in the data, active means growth inhibition above about 70%; inactive means the rest.
# What was measured:
# [1] = NCI Yeast Anticancer Drug Screen. Data for the rad52 strain (AID 147);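 further: 0% = growth of vehicle-treated control cultures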; conditions: S. cerevisiae rad52 mutant growth inhibition, active compounds read high
# In short: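 Vehicle-treated cultures served as the reference for growth inhibition of compound-exposed yeast bearing a DNA repair mutation.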
# [2] = NCI Yeast Anticancer Drug Screen. Data for the wt1 strain (AID 149);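 further: 0% = growth of vehicle-treated wt1 cultures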; conditions: S. cerevisiae wt1 strain (SPY 50644) growth inhibition, active compounds read high
# In short: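 Vehicle-normalised growth inhibition; strain wt1; compound exposure.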
# [3] = NCI Yeast Anticancer Drug Screen. Data for the rad50EPP+ strain (AID 151);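 further: 0% = growth of vehicle-treated control cultures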; conditions: S. cerevisiae rad50 mutant strain, active compounds read high
# In short: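 In this screen, rad50EPP+ yeast were exposed to compounds. Growth inhibition was scored against vehicle-treated controls.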
# [4] = NCI Yeast Anticancer Drug Screen. Data for the mgt1 strain (AID 153); conditions: S. cerevisiae mgt1 mutant growth inhibition, active compounds read high
# In short: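 mgt1 strain exposed; growth vs vehicle control recorded as inhibition.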
# [5] = NCI Yeast Anticancer Drug Screen. Data for the rad50 strain (AID 155);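 further: 0% = growth of vehicle-only cultures of the same strain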; conditions: S. cerevisiae rad50 strain growth inhibition, active compounds read high
# In short: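 A DNA repair-deficient yeast mutant serves as the test organism; compound-induced growth inhibition is calculated against vehicle-treated cells.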
# [6] = NCI Yeast Anticancer Drug Screen. Data for the mec2-1 strain (AID 157); conditions: S. cerevisiae mec2-1 strain, active compounds read high
# In short: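 Vehicle-treated cultures served as reference for growth inhibition of compound-exposed mec2-1 yeast.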
# [7] = NCI Yeast Anticancer Drug Screen. Data for the rad14 strain (AID 159);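 further: 0% = growth of vehicle-treated control cultures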; conditions: S. cerevisiae rad14 strain growth inhibition, active compounds read high
# In short: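 Vehicle-treated cultures served as the baseline for growth inhibition of a DNA repair-mutant yeast strain exposed to each compound.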
# [8] = NCI Yeast Anticancer Drug Screen. Data for the sgs1 mgt1 strain (AID 161);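 further: 0% = growth of cultures given vehicle only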; conditions: S. cerevisiae sgs1 mgt1 strain, active compounds read high
# In short: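 Read-out: growth inhibition vs vehicle controls. Cells: mutant yeast strain deficient in DNA damage repair.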
# [9] = NCI Yeast Anticancer Drug Screen. Data for the CLN2oe strain (AID 163);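 further: 0% = growth of vehicle-only control cultures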; conditions: S. cerevisiae CLN2oe strain, active compounds read high
# In short: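 Inhibition relative to vehicle-treated yeast is reported. Cells: strain with genetic alteration in cell-cycle control, grown with compound.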
# [10] = NCI Yeast Anticancer Drug Screen. Data for the cln2 rad14 strain (AID 165);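 further: 0% = growth equal to vehicle treated cultures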; conditions: S. cerevisiae cln2 rad14 strain, active compounds read high
# In short: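 Each compound was tested on cln2 rad14 yeast. Inhibition of growth was calculated against vehicle-exposed controls.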
# [11] = NCI Yeast Anticancer Drug Screen. Data for the bub3 strain (AID 167); conditions: S. cerevisiae bub3 mutant strain, active compounds read high
# In short: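 Inhibition values come from growth of compound-treated mutant yeast normalised to vehicle-treated controls.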
# [12] = NCI Yeast Anticancer Drug Screen. Data for the wt2 strain (AID 169);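 further: 0% = growth of vehicle-treated yeast cultures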; conditions: S. cerevisiae wt2 strain growth inhibition, active compounds read high
# In short: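 Inhibition of yeast growth was determined after compound treatment, normalised to controls receiving only vehicle.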
# [13] = NCI Yeast Anticancer Drug Screen. Data for the mlh1 strain (AID 171);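 further: 0% = growth of vehicle-treated control cultures of the same strain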; conditions: S. cerevisiae mlh1 strain growth inhibition, active compounds read high
# In short: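 Vehicle-normalised growth inhibition of a repair- or checkpoint-altered yeast strain following compound treatment.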
# [14] = NCI Yeast Anticancer Drug Screen. Data for the sgs1 strain (AID 173);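 further: 0% = growth of vehicle-only control cultures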; conditions: S. cerevisiae sgs1 mutant, active compounds read high
# In short: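 Screen format: yeast with repair or checkpoint alterations, compound exposure, growth read relative to vehicle.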
# [15] = NCI Yeast Anticancer Drug Screen. Data for the mlh1 rad18 strain (AID 175); conditions: S. cerevisiae mlh1 rad18 strain growth inhibition, active compounds read high
# In short: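 Vehicle-treated cultures served as the reference for growth inhibition in a yeast strain carrying DNA damage repair alterations exposed to each compound.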
# [16] = NCI Yeast Anticancer Drug Screen. Data for the rad18 strain (AID 177); conditions: S. cerevisiae rad18 mutant growth inhibition, active compounds read high
# In short: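 Test articles were incubated with altered yeast defective in DNA damage repair. Results are given as inhibition of growth versus vehicle.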
# [17] = at 5.0 µM (retest, dose inferred, filed as 0.5)
# [18] = at 50.0 µM (retest, dose inferred, filed as 5.0)
smiles,measurement,setting,value
CCCC/C=C1\CCC(CN2CCCC2)C1=O (stereo not drawn),growth inhibition,[1]; at 1.2 µM,-18%
same,growth inhibition,[1]; at 3.7 µM,-24%
same,growth inhibition,[1]; at 11.0 µM,-10%
same,growth inhibition,[1]; at 33.0 µM,17%
same,growth inhibition,[1]; at 100.0 µM,79% (active)
same,growth inhibition,[2]; at 1.2 µM,-10%
same,growth inhibition,[2]; at 3.7 µM,-17%
same,growth inhibition,[2]; at 11.0 µM,9%
same,growth inhibition,[2]; at 33.0 µM,16%
same,growth inhibition,[2]; at 100.0 µM,26%
same,growth inhibition,[3]; at 1.2 µM,-4%
same,growth inhibition,[3]; at 3.7 µM,-6%
same,growth inhibition,[3]; at 11.0 µM,-8%
same,growth inhibition,[3]; at 33.0 µM,10%
same,growth inhibition,[3]; at 100.0 µM,76% (active)
same,growth inhibition,[4]; at 1.2 µM,21%
same,growth inhibition,[4]; at 3.7 µM,21%
same,growth inhibition,[4]; at 11.0 µM,39%
same,growth inhibition,[4]; at 33.0 µM,62%
same,growth inhibition,[4]; at 100.0 µM,95% (active)
same,growth inhibition,[5]; at 1.2 µM,7%
same,growth inhibition,[5]; at 3.7 µM,25%
same,growth inhibition,[5]; [17],40%
same,growth inhibition,[5]; at 11.0 µM,20%
same,growth inhibition,[5]; at 33.0 µM,40%
same,growth inhibition,[5]; [18],44%
same,growth inhibition,[5]; at 50.0 µM,83% (active)
same,growth inhibition,[5]; at 100.0 µM,79% (active)
same,growth inhibition,[6]; at 1.2 µM,0%
same,growth inhibition,[6]; at 3.7 µM,7%
same,growth inhibition,[6]; [17],4%
same,growth inhibition,[6]; at 11.0 µM,27%
same,growth inhibition,[6]; at 33.0 µM,23%
same,growth inhibition,[6]; [18],35%
same,growth inhibition,[6]; at 50.0 µM,59.2%
same,growth inhibition,[6]; at 100.0 µM,85% (active)
same,growth inhibition,[7]; at 1.2 µM,28%
same,growth inhibition,[7]; at 3.7 µM,44%
same,growth inhibition,[7]; at 11.0 µM,66%
same,growth inhibition,[7]; at 33.0 µM,82% (active)
same,growth inhibition,[7]; at 100.0 µM,93% (active)
same,growth inhibition,[8]; [17],18%
same,growth inhibition,[8]; [18],51%
same,growth inhibition,[8]; at 50.0 µM,78.2% (active)
same,growth inhibition,[9]; at 1.2 µM,28%
same,growth inhibition,[9]; at 3.7 µM,48%
same,growth inhibition,[9]; at 11.0 µM,49%
same,growth inhibition,[9]; at 33.0 µM,70% (active)
same,growth inhibition,[9]; at 100.0 µM,79% (active)
same,growth inhibition,[10]; [17],39%
same,growth inhibition,[10]; [18],55%
same,growth inhibition,[10]; at 50.0 µM,73.3% (active)
same,growth inhibition,[11]; at 1.2 µM,1%
same,growth inhibition,[11]; at 3.7 µM,33%
same,growth inhibition,[11]; [17],50%
same,growth inhibition,[11]; at 11.0 µM,39%
same,growth inhibition,[11]; at 33.0 µM,63%
same,growth inhibition,[11]; [18],81% (active)
same,growth inhibition,[11]; at 50.0 µM,80.7% (active)
same,growth inhibition,[11]; at 100.0 µM,94% (active)
same,growth inhibition,[12]; at 1.2 µM,-33%
same,growth inhibition,[12]; at 3.7 µM,-17%
same,growth inhibition,[12]; at 11.0 µM,-3%
same,growth inhibition,[12]; at 33.0 µM,20%
same,growth inhibition,[12]; at 100.0 µM,74% (active)
same,growth inhibition,[13]; at 1.2 µM,22%
same,growth inhibition,[13]; at 3.7 µM,36%
same,growth inhibition,[13]; at 11.0 µM,56%
same,growth inhibition,[13]; at 33.0 µM,76% (active)
same,growth inhibition,[13]; at 100.0 µM,97% (active)
same,growth inhibition,[14]; at 1.2 µM,-1%
same,growth inhibition,[14]; at 3.7 µM,22%
same,growth inhibition,[14]; at 11.0 µM,44%
same,growth inhibition,[14]; at 33.0 µM,67%
same,growth inhibition,[14]; at 100.0 µM,94% (active)
same,growth inhibition,[15]; [17],41%
same,growth inhibition,[15]; [18],80% (active)
same,growth inhibition,[15]; at 50.0 µM,73.5% (active)
same,growth inhibition,[16]; at 1.2 µM,-3%
same,growth inhibition,[16]; at 3.7 µM,15%
same,growth inhibition,[16]; at 11.0 µM,34%
same,growth inhibition,[16]; at 33.0 µM,65%
same,growth inhibition,[16]; at 100.0 µM,92% (active)
